Laboratory results reported in PubChem BioAssay (EPA / NIEHS).
Results filed as inconclusive are left out. The source made the active and inactive calls. Rule for the calls, unless noted: active = hit-call score of the fitted dose curve at least 0.9, where 1 is the maximum; inactive = score below 0.9.

Columns and labels:
[1] = ACEA_ER_80hr: ACEA Biosciences xCELLigence Real-Time Cell Analysis on Estrogen Receptor Agonism for Proliferation (AID 2282667; active = hit-call score of the fitted dose curve at least 0.9, where 1 is the maximum); details: T47D proliferation, impedance (xCELLigence), 80 h
Procedure, shortened: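 Real-time impedance growth kinetics of human T-47D breast cells read 80 h after dosing, gain-of-signal fitted relative to DMSO. Compounds: 1:4 serial series, top final concentration 100 uM, n = 2.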

[2] = APR_HepG2_CellCycleArrest_24hr: Apredica 24-hour HepG2 Assay for Cell Cycle Arrest (AID 2282905); details: imaging, actives raise or lower the signal;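 note: cell cycle arrest scored as ratio of 2N to 4N nuclear DNA content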
Procedure, shortened: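 Compounds (0.39 to 200 uM, final DMSO 0.5% v/v) are applied to HepG2 cells for 24 hours; cells are then fixed, permeabilized and nuclei labeled with Hoechst 33342. Automated imaging measures DNA content, and activity is fitted in both directions against DMSO.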

[3] = APR_HepG2_NuclearSize_24hr: Apredica 24-hour HepG2 Assay for Nuclear Size (AID 2282907); details: high-content imaging, actives raise or lower the signal
Procedure, shortened: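 Nuclear size is measured by fluorescence high-content imaging of Hoechst-labelled HepG2 nuclei after 24 hr of treatment (0.39–200 uM, 0.5% DMSO). Cells are fixed in 3.7% formaldehyde before staining, and DMSO serves as the baseline for bidirectional curve fitting.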

[4] = APR_HepG2_CellLoss_24hr: Apredica 24-hour HepG2 Assay for Cell Loss (AID 2282908); details: high-content imaging;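 for AC50: fit in both directions so a hit may be cell loss or gain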
Procedure, shortened: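 Nuclear count serves as the viability measure: treated cells are fixed, permeabilized and labelled with Hoechst 33342, and six images per well are analysed to identify valid nuclei. Doses span 0.39–200 uM, and activity in either direction is scored against DMSO.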

[5] = APR_HepG2_MicrotubuleCSK_24hr: Apredica 24-hour HepG2 Assay for Microtubule CSK Stabilty (AID 2282909); details: HepG2 microtubule cytoskeleton imaging, actives raise or lower the signal
Procedure, shortened: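 Compounds were applied to HepG2 cells for 24 hours across 0.39–200 uM in duplicate, with final DMSO at 0.5% v/v. Fixed, permeabilized cells were labeled for alpha-tubulin and nuclei, and tubulin fluorescence was quantified by imaging, fitted bidirectionally against DMSO.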

[6] = APR_HepG2_MitoticArrest_24hr: Apredica 24-hour HepG2 Assay for Mitotic Arrest (AID 2282910); details: high-content imaging, actives raise or lower the signal
Procedure, shortened: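 High-content imaging of fixed HepG2 cells labeled with Hoechst 33342 and anti-phospho-histone H3, after 24 h treatment. Ten concentrations 0.39 to 200 uM in duplicate, final DMSO 0.5%; changes fitted both directions relative to DMSO.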

[7] = APR_HepG2_MitoMembPot_24hr: Apredica 24-hour HepG2 Assay for Mitochondrial Membrane Potential (AID 2282911); details: imaging, actives raise or lower the signal
Procedure, shortened: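 Mitochondrial membrane potential imaged via MitoTracker Red CMXRos (250 nM, 30 min pre-fixation) in fixed HepG2 cells with Hoechst nuclear identification. Ten concentrations 0.39–200 uM, 24 h treatment, 0.5% DMSO; CCCP as positive control.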

[8] = APR_HepG2_MitoMass_24hr: Apredica 24-hour HepG2 Assay for Mitochondrial Mass (AID 2282912); details: high-content imaging, actives raise or lower the signal
Procedure, shortened: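 After 24 hr of treatment at 0.39 to 200 uM, HepG2 cells take up 250 nM MitoTracker Red CMXRos for 30 min and are then fixed with 3.7% formaldehyde. Per-well images are quantified, and any change in either direction is scored against solvent.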

[9] = APR_HepG2_CellCycleArrest_72hr: Apredica 72-hour HepG2 Assay for Cell Cycle Arrest (AID 2282914); details: high-content imaging, actives raise or lower the signal
Procedure, shortened: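 Read-out: nuclear DNA content from Hoechst 33342 high-content imaging (20x, six fields/well) after 3.7% formaldehyde fixation, fitted bidirectionally against DMSO. Treatment was 72 h in HepG2, ten concentrations 0.39–200 uM, duplicate, 0.5% DMSO.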

[10] = APR_HepG2_CellLoss_72hr: Apredica 72-hour HepG2 Assay for Cell Loss (AID 2282915); details: high-content imaging
Procedure, shortened: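 Cell number comes from Hoechst 33342-labelled nuclei, imaged at 20x after 3.7% formaldehyde fixation. Dosing was 0.39–200 uM, ten concentrations in duplicate, 0.5% DMSO final, for 72 h. Bidirectional fit relative to DMSO baseline.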

Measured: AC50

CCn1nc(C)c2c1C(=O)NCC(c1ccc(O)cc1)=N2
inactive: all assays above

OCCNCCO
not listed: [10]
inactive: all other assays above

CCOc1ccc2[nH]cc(C(=O)NCc3ccccc3)c(=O)c2n1
active: [1] 69 µM | [6] 104 µM
not listed: [10]
inactive: all other assays above

NC(=O)NN=Cc1ccc([N+](=O)[O-])o1
active: [1] 10.5 µM | [2] 81.4 µM | [4] 57.6 µM | [9] 56.7 µM
not listed: [10]
inactive: all other assays above

CCCCOC(=O)c1ccccc1
not listed: [10]
inactive: all other assays above

CCCCCCCCCCCCCCCCOS(=O)(=O)O
not listed: [10]
inactive: all other assays above

c1ccc2ncccc2c1
not listed: [10]
inactive: all other assays above

CCCCCCCC/C=C\CCCCCCCC(=O)OC[C@@H](O)[C@H]1OC[C@H](O)[C@H]1O
not listed: [10]
inactive: all other assays above

Cn1c(=O)c2[nH]cnc2n(C)c1=O
not listed: [10]
inactive: all other assays above

CCc1ccc(O)c(C(C)(C)C)c1
inactive: [1] | [3] | [9]
active: [2] 98.1 µM | [4] 83.8 µM | [5] 80.7 µM | [6] 101 µM | [7] 86.2 µM | [8] 105 µM

OCC(CO)(CO)CO
not listed: [10]
inactive: all other assays above

O=C(NO)C1(NS(=O)(=O)c2ccc(Oc3ccc(F)cc3)cc2)CCOCC1
not listed: [10]
inactive: all other assays above

Cc1nc(-c2ccccn2)ncc1C(=O)Nn1cc(C)c2cc(F)ccc21
inactive: [1] | [3] | [5]
active: [2] 99.5 µM | [4] 88.7 µM | [6] 101 µM | [7] 100 µM | [8] 108 µM | [9] 162 µM

C[C@]12C=CC(=O)C=C1CC[C@H]1[C@@H]3C[C@@H](O)[C@](O)(C(=O)CO)[C@@]3(C)C[C@H](O)[C@@]12F
active: [1] 10.9 µM
not listed: [10]
inactive: all other assays above

O=S(=O)(O)c1ccc(N=Nc2c(O)ccc3cc(S(=O)(=O)O)ccc23)cc1
not listed: [10]
inactive: all other assays above

CCN(CC)C(=S)SSC(=S)N(CC)CC
inactive: [1] | [2] | [3] | [7]
active: [4] 50.6 µM | [5] 78.9 µM | [6] 25.2 µM | [8] 26.1 µM | [9] 3.04 µM | [10] 22.9 µM

CC(C)CC(C)O (centres undefined)
not listed: [10]
inactive: all other assays above

Cc1ccc(S(=O)(=O)NC(=O)NN2CCCCCC2)cc1
not listed: [10]
inactive: all other assays above

COc1cc2c(c(OC)c1OC)-c1ccc(OC)c(=O)cc1[C@@H](NC(C)=O)CC2
active: [2] 0.0391 µM | [4] 0.0447 µM | [6] 0.0382 µM | [9] 0.0732 µM
not listed: [10]
inactive: all other assays above

CCOC(N)=O
not listed: [10]
inactive: all other assays above

NC(=O)N(O)[C@@H]1COc2cc(OCc3ccccc3)ccc21
active: [7] 52.2 µM
not listed: [10]
inactive: all other assays above

Cc1nccn1-c1ccc(Sc2cccc(C3(C(N)=O)CCOCC3)c2)cc1
active: [1] 0.782 µM | [4] 3.13 µM | [8] 19.8 µM | [9] 5.05 µM
not listed: [10]
inactive: all other assays above

CCCCCCCCCC
not listed: [10]
inactive: all other assays above

CC1(C)C(=O)N(Cl)C(=O)N1Cl
not listed: [10]
inactive: all other assays above

CCCc1ccccc1
active: [7] 61.3 µM
not listed: [10]
inactive: all other assays above

O=C(O)c1cccc(C[C@@H]2COc3ccc(OCc4nc5cc(F)ccc5s4)cc3[C@@H]2O)c1
inactive: [1] | [3] | [5] | [7]
active: [2] 50.1 µM | [4] 53.9 µM | [6] 93.5 µM | [8] 156 µM | [9] 64 µM

OC(Cn1cncn1)(Cn1cncn1)c1ccc(F)cc1F
not listed: [10]
inactive: all other assays above

c1ccc(C(O[C@@H]2CCCN(CCc3ccc4c(c3)OCO4)C2)c2ccccc2)cc1
inactive: [1] | [3] | [7] | [9]
active: [2] 83.5 µM | [4] 99.9 µM | [5] 88.3 µM | [6] 96.3 µM | [8] 100 µM

OC[C@H]1O[C@@H]2O[C@H]3[C@H](O)[C@@H](O)[C@@H](O[C@H]4[C@H](O)[C@@H](O)[C@@H](O[C@H]5[C@H](O)[C@@H](O)[C@@H](O[C@H]6[C@H](O)[C@@H](O)[C@@H](O[C@H]7[C@H](O)[C@@H](O)[C@@H](O[C@H]1[C@H](O)[C@H]2O)O[C@@H]7CO)O[C@@H]6CO)O[C@@H]5CO)O[C@@H]4CO)O[C@@H]3CO
inactive: all assays above
